This note sets out measurements from PubChem BioAssay (NCI).

Holding throughout (assay): NCI-60 one-dose screen, 48 h (100 = growth as untreated, 0 = no growth, -100 = all killed)
One experiment relates to HCT-15 colon. To be noted: 10 µM.
The next experiment deals with HT29 colon. The conditions noted are these: 10 µM.
The test system of the next experiment is SNB-75 CNS. To be noted: 10 µM.
Another experiment concerns SNB-19 CNS. To be noted: 10 µM.
The subject of a further experiment is U251 CNS. The conditions noted are these: 10 µM.
A further experiment concerns PC-3 prostate. The conditions noted are these: 10 µM.
The test system of the next experiment is SK-MEL-5 melanoma. The conditions noted are these: 10 µM.
Another experiment has as its system UACC-62 melanoma. To be noted: 10 µM unless noted.
In a further experiment the test system is LOX IMVI melanoma. The conditions noted are these: 10 µM.

Molecules are shown by their SMILES. “And” between values parts separate entries of the source, which are not always exact repeats. Identical values can stand only once. The panel holds about 83,000 compounds, 20% with a hit somewhere; the sample as a whole holds those more often.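 Method: cells in 96-well plates; compound added at one concentration; 48 h incubation; percent growth measured; values under 10 scored active.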 The source made the active and inactive calls.

On to `NC(Cc1ccccc1)c1ccccc1` (stereo unspecified), for which the growth in the experiment on HCT-15 colon was 110% (inactive) and 97.8% (inactive); with HT29 colon, 106% (inactive) and 95.1% (inactive); in the experiment on SNB-75 CNS, 93.9% (inactive) and 84.8% (inactive); in the experiment with SNB-19 CNS, 105% (inactive) and 99.7% (inactive); in the experiment on U251 CNS it was 103% (inactive) and 102% (inactive); in the experiment with PC-3 prostate, 84.8% (inactive) and 90% (inactive). For the same molecule, the growth is 94.1% (inactive) and 100% (inactive) in the experiment on SK-MEL-5 melanoma; 99.8% (inactive) and 91.6% (inactive) with UACC-62 melanoma; 92.2% (inactive) and 97.5% (inactive) in the experiment on LOX IMVI melanoma.
With `C/C1=C\[C@H](C)C[C@H](C)OC(=O)C[C@H](c2ccc(O)cc2)NC(=O)[C@@H](Cc2c(Br)[nH]c3ccccc23)N(C)C(=O)[C@H](C)NC(=O)[C@@H](C)C1`, the growth in the experiment on HCT-15 colon is -38.1% (active); with HT29 colon, -33.5% (active); in the experiment on SNB-75 CNS, -76.4% (active); in the experiment on SNB-19 CNS it was -21.9% (active); in the experiment on U251 CNS, -50.6% (active); in the experiment on PC-3 prostate, -59.6% (active). Also, the growth is -74.5% (active) with SK-MEL-5 melanoma, -1.83% (active) in the experiment with UACC-62 melanoma and -32.7% (active) in the experiment on LOX IMVI melanoma.
Take `COc1cc2c(cc1OC)C13CCN4CC5=CCOC6CC(=O)N2C1C6C5CC43` (stereo unspecified): the growth in the experiment with HCT-15 colon is 103% (inactive) and 109% (inactive); in the experiment with HT29 colon it was 122% (inactive) and 111% (inactive); in the experiment with SNB-75 CNS, 97.8% (inactive) and 111% (inactive); in the experiment with SNB-19 CNS it was 105% (inactive) and 111% (inactive); with U251 CNS it was 98% (inactive) and 98.4% (inactive); in the experiment with PC-3 prostate, 94.8% (inactive) and 40% (inactive). Moreover, the growth is 92.9% (inactive) and 91.1% (inactive) in the experiment with SK-MEL-5 melanoma; 104% (inactive) and 88.1% (inactive) in the experiment with UACC-62 melanoma; 101% (inactive) and 97.4% (inactive) in the experiment with LOX IMVI melanoma.
Consider `C[C@@H]1C[C@@H]([C@H](O)CC2CC(=O)NC(=O)C2)C(=O)[C@@H](C)C1`, for which the growth in the experiment with HCT-15 colon is 8.36% (active); with HT29 colon, 3.76% (active); with SNB-75 CNS, 8.07% (active); in the experiment on SNB-19 CNS, 10.5% (inactive); in the experiment with U251 CNS, 3.25% (active); in the experiment on PC-3 prostate it was 8.32% (active). Further, the growth with SK-MEL-5 melanoma is 0.54% (active); in the experiment with UACC-62 melanoma, 5.43% (active); with LOX IMVI melanoma, -10.7% (active).
As for `O=[P+](O)c1ccccc1`, the growth in the experiment on HCT-15 colon was 108% (inactive); in the experiment with HT29 colon, 118% (inactive); in the experiment on SNB-75 CNS it was 97.4% (inactive); with SNB-19 CNS, 106% (inactive); in the experiment with U251 CNS, 104% (inactive); with PC-3 prostate it was 93.6% (inactive). Moreover, the growth with SK-MEL-5 melanoma was 106% (inactive); with UACC-62 melanoma it was 105% (inactive); with LOX IMVI melanoma, 102% (inactive).
With `COC(C(=O)C(O)C(C)O)C1Cc2cc3cc(OC4CC(OC(C)=O)C(OC5CC(O)C(OC)C(C)O5)C(C)O4)cc(O)c3c(O)c2C(=O)C1OC1CC(OC2CC(OC3CC(C)(O)C(OC(=O)C(C)C)C(C)O3)C(O)C(C)O2)C(O)C(C)O1` (stereo unspecified), the growth is 25.1% (inactive) with HCT-15 colon; -2.06% (active) with HT29 colon; -74% (active) in the experiment with SNB-75 CNS; -4.78% (active) in the experiment with SNB-19 CNS; 8.24% (active) with U251 CNS; 1.13% (active) in the experiment with PC-3 prostate. Besides, the growth in the experiment with SK-MEL-5 melanoma was -97.3% (active); in the experiment with UACC-62 melanoma, -97% (active); with LOX IMVI melanoma it was 1.99% (active).
In the case of `COc1cc(/C=C\[N+](=O)[O-])ccc1O`, the growth was -12% (active) and 75.9% (inactive) in the experiment on HCT-15 colon; 32.3% (inactive) and 90.3% (inactive) in the experiment on HT29 colon; 93.6% (inactive) and 96.7% (inactive) with SNB-75 CNS; 82.6% (inactive) and 81.2% (inactive) with SNB-19 CNS; 50.1% (inactive) and 64.1% (inactive) with U251 CNS; 97.6% (inactive) and 90.3% (inactive) with PC-3 prostate. In addition, the growth was 77% (inactive) and 79.3% (inactive) with SK-MEL-5 melanoma; 61.1% (inactive) and 80.2% (inactive) in the experiment on UACC-62 melanoma; -66.1% (active) and 46.7% (inactive) with LOX IMVI melanoma.
As to `Oc1c(I)cc(I)cc1I`, the growth in the experiment on HCT-15 colon was 108% (inactive); in the experiment with HT29 colon, 107% (inactive); with SNB-75 CNS it was 87.9% (inactive); in the experiment with SNB-19 CNS, 96.3% (inactive); with U251 CNS, 106% (inactive); with PC-3 prostate, 93.1% (inactive). Moreover, the growth in the experiment on SK-MEL-5 melanoma is 98.1% (inactive); in the experiment on UACC-62 melanoma, 102% (inactive).
Regarding `CC(=O)Nc1c2sscc-2n(C)c1=O`, the growth was -100% (active) in the experiment with HCT-15 colon; -76.2% (active) with HT29 colon; -98.3% (active) in the experiment with SNB-75 CNS; -100% (active) with SNB-19 CNS; -100% (active) in the experiment with U251 CNS; -95.9% (active) in the experiment with PC-3 prostate. The growth is -100% (active) in the experiment with SK-MEL-5 melanoma, -99.2% (active) in the experiment on UACC-62 melanoma and -98.3% (active) in the experiment with LOX IMVI melanoma.
In the case of `CC12OOC(c3ccccc31)c1c2ccc2ccccc12` (stereo unspecified), the growth in the experiment on HCT-15 colon was -93.2% (active); in the experiment with HT29 colon, -81.3% (active); in the experiment on SNB-75 CNS, -20.4% (active); in the experiment on SNB-19 CNS, 64.8% (inactive); in the experiment with U251 CNS it was 50.3% (inactive); with PC-3 prostate, -74.4% (active). In addition, the growth in the experiment with SK-MEL-5 melanoma is 61.7% (inactive); in the experiment on UACC-62 melanoma it was 59.6% (inactive); in the experiment with LOX IMVI melanoma it was -91.2% (active).
As for `COC12c3c(C)cc(O)c4c(=O)occ(c34)C(=O)C1C13COC(=O)c4c(O)cc(C)c(c41)C(=O)C2C3OC(C)=O` (stereo unspecified), the growth in the experiment on HCT-15 colon was 100% (inactive); in the experiment with HT29 colon it was 105% (inactive); with SNB-75 CNS it was 89.6% (inactive); in the experiment on SNB-19 CNS, 97.6% (inactive); in the experiment on U251 CNS, 102% (inactive); in the experiment on PC-3 prostate, 80.2% (inactive). The growth in the experiment on SK-MEL-5 melanoma was 111% (inactive); with UACC-62 melanoma it was 97.5% (inactive); in the experiment with LOX IMVI melanoma, 104% (inactive).
As to `CC/C(=C/c1ccc(OC)cc1)[N+](=O)[O-]`, the growth with HCT-15 colon was -35.4% (active); in the experiment on HT29 colon it was 3.04% (active); with SNB-75 CNS it was 53.9% (inactive); in the experiment on SNB-19 CNS, 30.1% (inactive); in the experiment with U251 CNS it was 22.5% (inactive); with PC-3 prostate it was 59.2% (inactive). The growth in the experiment on SK-MEL-5 melanoma was 36.2% (inactive); in the experiment with UACC-62 melanoma, -60.8% (active); in the experiment on LOX IMVI melanoma, -92.5% (active).
Turning to `[Cl][Sn]([c]1ccccc1)([c]1ccccc1)[c]1ccccc1`, the growth with HCT-15 colon is -87% (active); in the experiment on HT29 colon it was -81.4% (active); in the experiment on SNB-75 CNS, -98.6% (active); in the experiment on SNB-19 CNS it was -76.5% (active); in the experiment with U251 CNS, -98.6% (active); with PC-3 prostate, -72.9% (active). The results for the growth in the experiment with SK-MEL-5 melanoma, in the experiment with UACC-62 melanoma and in the experiment on LOX IMVI melanoma were -88.7% (active), -75.4% (active) and -76.1% (active), respectively.
